Experimental findings from PubChem BioAssay (NCI) are described below.

Structures are written as SMILES. Compounds without any hit were thinned out: in the full panel of roughly 79,000, 15% have a hit. A number with no mark means an inactive call. The source made the active and inactive calls. Rule as the data show it: active = growth inhibition above about 70%; inactive = the rest.

Assay [1] is described as follows: NCI Yeast Anticancer Drug Screen. Data for the rad50 strain (AID 155).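 Also: 0% = growth of vehicle-only cultures of the same strain.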 Conditions: S. cerevisiae rad50 strain growth inhibition; at 50.0 µM; stronger effect = higher value. The procedure, abridged:
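DNA repair mutant yeast, compound exposure, growth read-out; inhibition is taken relative to vehicle.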

Assay [2] can be described thus: NCI Yeast Anticancer Drug Screen. Data for the mec2-1 strain (AID 157). The conditions noted are these: S. cerevisiae mec2-1 strain, at 50.0 µM, stronger effect = higher value. The method, boiled down: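 Strain: mec2-1 (DNA repair/cell cycle alteration). Compound exposure, then growth measured; inhibition expressed relative to vehicle.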
Assay [3] in a line: NCI Yeast Anticancer Drug Screen. Data for the sgs1 mgt1 strain (AID 161).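 Also: 0% = growth of cultures given vehicle only.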 The conditions noted are these: S. cerevisiae sgs1 mgt1 strain, at 50.0 µM, stronger effect = higher value. The procedure, abridged: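 Inhibition of yeast growth, normalised to vehicle-treated controls, is reported for a strain bearing genetic alterations in DNA damage repair.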
Assay [4] can be described thus: NCI Yeast Anticancer Drug Screen. Data for the cln2 rad14 strain (AID 165).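 Also: 0% = growth equal to vehicle treated cultures.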 The conditions noted are these: S. cerevisiae cln2 rad14 strain, at 50.0 µM, stronger effect = higher value. The procedure, abridged:
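Compounds are applied to the cln2 rad14 yeast strain, and growth is then compared with that of vehicle-treated cultures to give inhibition.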

Assay [5] in a line: NCI Yeast Anticancer Drug Screen. Data for the bub3 strain (AID 167). The conditions noted are these: S. cerevisiae bub3 mutant strain, at 50.0 µM, stronger effect = higher value. The procedure, abridged: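 In this screen, a yeast mutant lacking normal mitotic checkpoint function is challenged with compound. Relative growth versus vehicle gives the inhibition value.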
A short description of assay [6]: NCI Yeast Anticancer Drug Screen. Data for the mlh1 rad18 strain (AID 175). Conditions: S. cerevisiae mlh1 rad18 strain growth inhibition; at 50.0 µM; stronger effect = higher value. The method, boiled down:
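Read-out is yeast growth inhibition, calculated against vehicle-only controls. The compound was applied to a strain engineered with DNA damage repair alterations.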

As to `CCCCCCCCCSCCOC(=S)N(C)C`, the growth inhibition is 13.7% in assay [1]; 14.7% in assay [2]; 79.2% (active) in assay [3]; 2.7% in assay [4]; 21.8% in assay [5]; 34.6% in assay [6].

For the compound `COC(=O)/C(=C\C(=O)c1ccc(Br)cc1)NN=C(c1ccccc1)c1ccccc1`, the growth inhibition is -20.3% in assay [1]; -1.55% in assay [2]; -3.3% in assay [3]; 4.25% in assay [4]; -20.1% in assay [5]; -20.4% in assay [6].

`CCOC(=O)CC(=O)Nc1cccc2sc3ncccc3c(=O)c12`: the growth inhibition in assay [1] is -35.4%; in assay [2] it was -52.6%; in assay [3], -4.25%; in assay [4] it was 15.4%; in assay [5] it was 0.7%; in assay [6], 0.2%.

Consider `Nc1cccc(N)n1.[Cu+2]`, for which the growth inhibition in assay [1] was -20.1%; in assay [2] it was -12.1%; in assay [3], -13.8%; in assay [4] it was -13.2%; in assay [5] it was -15%; in assay [6] it was -14.2%.

For `Nc1nc(C(=O)O)c(N=Nc2ccccc2)c(=O)[nH]1`, the growth inhibition in assay [1] is 31.1%; in assay [2], -10.2%; in assay [3] it was 7.35%; in assay [4] it was 24.4%; in assay [5] it was -16.1%; in assay [6], -20.8%.

As to `O=C(Nc1cc([N+](=O)[O-])cc2c1[nH]c(=O)c1ccccc12)C(F)(F)F`, the growth inhibition in assay [1] was 26.2%; in assay [2], -2.8%; in assay [3], 10.8%; in assay [4], -41.2%; in assay [5] it was -7.4%; in assay [6], -0.25%.

For the compound `CCCCCCC(C)C(C#N)C(=O)OCC` (stereo not given), the growth inhibition is -11.8% in assay [1]; -11.8% in assay [2]; -26.1% in assay [3]; -4.15% in assay [4]; -16.6% in assay [5]; -14.3% in assay [6].

`CCOC(=O)C(NNc1ccccc1)C(=O)C(F)(F)F` (stereo not given): the growth inhibition was 10.9% in assay [1]; 3.2% in assay [2]; -9.3% in assay [3]; -18.8% in assay [4]; 1.35% in assay [5]; 18.6% in assay [6].

Take `COC(=O)C1C(C)(C(=O)OC)N=NC1(c1ccccc1)c1ccccc1` (stereo not given): the growth inhibition in assay [1] is 7.85%; in assay [2], -1.05%; in assay [3] it was -7.55%; in assay [4], 16%; in assay [5], 19.8%; in assay [6], -3.4%.

For `C[N+](C)(CC(=O)Nc1ccc(Cl)cc1)Cc1ccc2c(c1)CCCC2`, the growth inhibition in assay [1] is 99.5% (active); in assay [2], 99.8% (active); in assay [3], 99.8% (active); in assay [4], 99% (active); in assay [5] it was 99.3% (active); in assay [6] it was 99.7% (active).

Turning to `CC(=O)Nc1c([N+](=O)[O-])cc(O)cc1[N+](=O)[O-]`, the growth inhibition was -17.9% in assay [1]; -15.7% in assay [2]; 12.3% in assay [3]; -26.3% in assay [4]; -16.9% in assay [5]; -8.45% in assay [6].

As for `COC(=O)CC1CSCC1=O` (stereo not given), the growth inhibition was 7.5% in assay [1]; 22.1% in assay [2]; 5.95% in assay [3]; -12.5% in assay [4]; 12.6% in assay [5]; 11.2% in assay [6].

With `CN(C)/C=N/c1cc(=O)n(C)c(=O)n1C`, the growth inhibition in assay [1] was 48.2%; in assay [2], 13.4%; in assay [3], 1.85%; in assay [4], 2.9%; in assay [5], -18.1%; in assay [6], -16.4%.

On to `CCOc1ccc2nc3cc(I)ccc3c(N)c2c1`, for which the growth inhibition is 8.15% in assay [1]; -24.2% in assay [2]; 14.6% in assay [3]; -10.3% in assay [4]; -0.05% in assay [5]; 27.1% in assay [6].

Regarding `CC(=O)OCC1OC(n2cnc([N+](=O)[O-])c2C#N)C(OC(C)=O)C1OC(C)=O` (stereo not given), the growth inhibition in assay [1] is 28.6%; in assay [2], 14.7%; in assay [3], 22.3%; in assay [4], 30.1%; in assay [5] it was 3.45%; in assay [6], 34.3%.

As to `CC(C)(C)OC(=O)NC(CSSCC(NC(=O)OC(C)(C)C)C(=O)O)C(=O)O` (stereo not given), the growth inhibition was -7.05% in assay [1]; -10.2% in assay [2]; -10.7% in assay [3]; -3.45% in assay [4]; -5.7% in assay [5]; -6.4% in assay [6].

Turning to `CCOC(=O)c1ccc(NC(=O)CCCCl)cc1`, the growth inhibition is 6.15% in assay [1]; -14.2% in assay [2]; -8.75% in assay [3]; 8.55% in assay [4]; 12.7% in assay [5]; -24.3% in assay [6].

`O=C(O)c1ccc(C2=Cc3cc(Cl)ccc3OC2)cc1`: the growth inhibition in assay [1] was 19.6%; in assay [2], -5.1%; in assay [3], -19.4%; in assay [4], 26.2%; in assay [5], -15.1%; in assay [6], -11.1%.

In the case of `CCCNC(=O)N(CCC)S(=O)(=O)c1ccc(Cl)cc1`, the growth inhibition in assay [1] is -6.85%; in assay [2], 8.45%; in assay [3] it was 12.3%; in assay [4], 24.6%; in assay [5], 22.7%; in assay [6] it was 25.6%.

`c1ccc(-c2nc3cc4ccccc4cc3nc2-c2ccccc2)cc1`: the growth inhibition in assay [1] was -17.4%; in assay [2], -12.6%; in assay [3] it was -4.9%; in assay [4] it was -35.6%; in assay [5], -25.9%; in assay [6], -18.6%.
